Compound activity (PubChem)
Most compounds without a hit are left out; they make up all but 2.5% or so of the library.
KLF5 inhibitor – kruppel-like factor 5 inhibition. DLD-1 KLF5 promoter-luciferase reporter, luminescence. inhibition, % at 5 µM. 0.23% of 290,000 active;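 active = inhibition above a per-plate limit of that plate's mean compound inhibition plus 3 SD, cut at about 60% in these data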;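 also: 0% = DMSO wells and 100% = LY294002 at 200 µM; higher means less KLF5 promoter-driven luciferase light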
aSyn UTR inh – 5' untranslated region of α-synuclein, MLPCN primary screen. 0.82% of 300,000 active. AID 1813. inhibition, % (tested at 7.5 µM). alpha-synuclein 5'UTR reporter, inhibitor activity; in the data active = inhibition above about 60%;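 also: H4 neuroglioblastoma cells stably carrying SNCA 5'UTR luciferase fusion; 0% = DMSO wells and 100% = positive control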
TMEM16A act – mouse TMEM16A channel activation, primary screen; HEK293 TMEM16A/YFP-H148Q/I152L, iodide quench fluorescence; active compounds read low; B-score at 10 µM; 0.3% of 340,000 active; AID 623877;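 active = fluorescence-ratio B-score plate-corrected deviation score at least 3 library SD below zero, with starting fluorescence score within 5 deviations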;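 also: channel opened by trigger with iodide after compound preincubation; score built on the fluorescence ratio of max minus min over baseline; more negative score means more quench and so TMEM16A activation or potentiation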
ANO1 block – mouse TMEM16A channel inhibition, primary screen. Q8BHY3. HEK293 TMEM16A/YFP iodide influx fluorescence, ionomycin. normalized B-score (activity score, 25-100; higher = stronger inhibition) at 10 µM. 1.2% of 310,000 active. AID 588511;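 active = ratio plate-corrected score three or more library SD toward inhibition, starting fluorescence score within five deviations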;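 also: score derived from kinetic fluorescence span divided by baseline fluorescence per well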
697 NFkB inh – inhibitors of the PMA/ionomycin-induced NF-kB reporter in 697 B cells; 697 B-cell NF-kB luciferase reporter, 16 h; inhibition, % at 4 µM; 0.33% of 330,000 active; in the data active = inhibition above about 35%
Jurkat NFkB inh – lowers PMA/ionomycin-induced NF-kB signal in Jurkat cells | PMA/ionomycin-induced NF-kB luciferase reporter, luminescence | inhibition, % at 4 µM | 0.53% of 330,000 active | AID 435003; in the data active = inhibition above about 50%
TMEM16A reconf – reconfirmed blocker of mouse TMEM16A calcium-activated chloride channel; shares compounds with ANO1 block; inhibition, % at 10 µM; 39% of 2,300 active; HEK293 TMEM16A/YFP-H148Q, iodide quench fluorescence; ionomycin added to raise cell calcium;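 active = mean duplicate percent inhibition, scaled so buffer wells are 0 and the reference blocker 100, over three buffer SD above buffer mean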
TMEM16A Ca cntr – calcium mobilization counter-screen hit for TMEM16A inhibitor series; TMEM16A/YFP HEK293, Fluo4 calcium mobilization; 2% of 2,300 active; calcium response (% of ionomycin), % at 10 µM; shares compounds with ANO1 block;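 active = duplicate-averaged calcium signal over 20% of the ionomycin maximum, relative to buffer baseline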;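 also: each well's signal is peak minus trough fluorescence divided by its pre-addition baseline; 0% = buffer wells and 100% = ionomycin wells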
Parental YFP cnt – parental YFP-HEK293 iodide quench counter-screen activity; shares compounds with ANO1 block; ionomycin; YFP ratio F(max-min)/F0 at 10 µM; 2,300 tested, under 10 active; AID 652233;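 active = yellow fluorescent protein signal ratio exceeding the buffer control mean by over 5 SD of those controls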;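 also: ratio is mean of duplicate wells from kinetic YFP trace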
ClC-1 rat inh – blocks the rat ClC-1 voltage-dependent chloride channel | shares compounds with ANO1 block | CHO ClC-1-YFP, iodide influx fluorescence quench; iodide control reads 0, buffer control 100 | ratio percent, % at 10 µM | 2,300 tested, under 10 active | AID 652236;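 active = duplicate-mean ratio percent above the mean of iodide-only control wells, which defines zero, plus 5 of their SD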;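 also: higher percent means stronger block of ClC-1 iodide influx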
Target sequence (P35524 whole entry, looked up): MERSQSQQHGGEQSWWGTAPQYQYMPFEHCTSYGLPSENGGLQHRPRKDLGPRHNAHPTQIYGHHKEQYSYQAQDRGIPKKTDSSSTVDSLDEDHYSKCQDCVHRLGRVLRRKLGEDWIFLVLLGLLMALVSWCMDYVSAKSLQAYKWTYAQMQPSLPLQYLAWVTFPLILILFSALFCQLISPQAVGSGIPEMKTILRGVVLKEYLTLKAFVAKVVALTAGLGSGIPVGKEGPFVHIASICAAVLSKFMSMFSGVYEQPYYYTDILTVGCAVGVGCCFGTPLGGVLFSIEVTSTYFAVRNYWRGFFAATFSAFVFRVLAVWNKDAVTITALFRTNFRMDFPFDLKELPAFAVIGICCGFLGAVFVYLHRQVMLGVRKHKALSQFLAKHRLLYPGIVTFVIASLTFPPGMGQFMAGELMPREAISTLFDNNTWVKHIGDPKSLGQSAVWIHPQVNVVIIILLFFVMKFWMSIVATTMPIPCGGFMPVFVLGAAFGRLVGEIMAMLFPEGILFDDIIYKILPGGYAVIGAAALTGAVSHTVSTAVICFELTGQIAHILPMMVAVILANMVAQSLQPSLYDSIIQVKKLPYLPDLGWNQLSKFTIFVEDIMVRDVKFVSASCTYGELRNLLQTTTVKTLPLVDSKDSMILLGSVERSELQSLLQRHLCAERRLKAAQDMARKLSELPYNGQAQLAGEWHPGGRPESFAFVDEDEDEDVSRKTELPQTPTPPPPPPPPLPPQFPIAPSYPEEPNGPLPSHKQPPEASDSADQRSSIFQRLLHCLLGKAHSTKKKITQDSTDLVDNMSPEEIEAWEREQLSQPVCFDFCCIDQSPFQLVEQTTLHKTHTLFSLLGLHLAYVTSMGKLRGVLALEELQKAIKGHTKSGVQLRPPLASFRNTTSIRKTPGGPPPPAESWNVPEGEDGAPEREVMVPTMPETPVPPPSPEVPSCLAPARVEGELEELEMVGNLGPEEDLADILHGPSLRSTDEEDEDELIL
* = called active by the depositor; i = inactive; · = not tested or not shown.

SMILES	KLF5 inhibitor	aSyn UTR inh	TMEM16A act	ANO1 block	697 NFkB inh	Jurkat NFkB inh	TMEM16A reconf	TMEM16A Ca cntr	Parental YFP cnt	ClC-1 rat inh
CC(=O)c1cccc(N=c2scc(-c3ccc(S(=O)(=O)N4CCOCC4)cc3)n2CCO)c1	-27	12	i	25*	-6	31	38%*	i	-1	-18
CCOC(=O)c1[nH]c2ccc(OC)cc2c1NC(=O)CN1CCSCC1	-27	·	i	100*	-3	-6	i	i	-0.94	3
CC(NC1=CC(=O)c2cccnc2C1=O)C(O)c1ccccc1 (configuration not stated)	·	·	i	·	·	·	·	·	·	·
O=C(Nc1cccnc1)c1ccc(CN2CCc3ccccc3C2)cc1	-4	-68	i	25*	-8	5	22%*	i	-0.94	-4
CC1CCN(c2ncnc3c2cnn3Cc2ccc(Cl)cc2)CC1	-17	·	i	i	3	-2	i	i	-0.96	-10
COC(=O)Cc1ccc(NC(=O)c2ccccc2Cl)cc1	-28	28	i	i	34	-1	·	·	·	·
CCOC(=O)C(C)Sc1nc2c(c(-c3cccs3)c1C#N)CCC2 (configuration not stated)	-21	-6	i	i	15	2	i	i	-1.3	-7
CC(=O)OCC(=O)C1(O)CCC2C3CCC4=CC(=O)CCC4(C)C3(Cl)C(O)CC21C (configuration not stated)	·	·	i	·	·	·	·	·	·	·
CC(O)c1cccc(-c2ccc(CN3C[C@]4(CO)O[C@@H](CO)C[C@@H]4S3(=O)=O)cc2)c1 (some centres not stated)	·	·	·	·	-4	·	·	·	·	·
COc1ccc(C(=O)c2sc(NC(C)C)nc2N)cc1OC	-5	·	i	i	-13	0	·	·	·	·
C=CCN([C@@H](CC(C)C)C(=O)OC)S(=O)(=O)N(CC=C)[C@@H](CC(C)C)C(=O)OC	·	·	i	·	4	-3	·	·	·	·
CCCNC(=O)c1ccc2c(=O)c(O)c(C)[nH]c2c1	·	23	i	i	12	8	·	·	·	·
C#CCOCCOCCOCCNc1nc(N2CCN(C(=O)CCCCCCCCCCNC(=O)[C@H]([C@@H](C)CC)n3cc(CCCCN=C(N)N)nn3)CC2)nc(N2CCN(C(=O)CCCCCCCCCCNC(=O)[C@H]([C@@H](C)CC)n3cc(CCCCN=C(N)N)nn3)CC2)n1	·	·	·	i	13	-6	·	·	·	·
CCOC(=O)c1c(C)nn(-c2ccc(NC(=O)c3c(C)noc3C)cc2)c1C	-10	51	i	i	6	-19	·	·	·	·
COc1cc(/C=C(/NC(=O)c2ccccc2)C(=O)N2CCOCC2)c([N+](=O)[O-])cc1OC	-15	18	i	i	-6	16	·	·	·	·
Fc1ccc(-c2csc(N3CCC(c4ccccc4)C3)n2)cc1 (configuration not stated)	-37	-199	i	100*	-187	-134	i	i	-0.87	-10
CCOC(=O)C1CCN(S(=O)(=O)C(F)(F)c2nc3ccccc3s2)CC1	-34	-28	i	100*	-26	-5	30%*	i	-0.94	-11
Cc1ccc(N2CCN(S(=O)(=O)c3c(C)noc3C)CC2C)cc1 (configuration not stated)	-21	15	i	i	1	-7	·	·	·	·
CNC(=O)c1c(C)nn(-c2ccc(F)c(Cl)c2)c1-c1cc(C)on1	4	2	i	i	8	2	·	·	·	·
O=[N+]([O-])c1cccc(SSc2cccc([N+](=O)[O-])c2)c1	·	·	i	·	·	·	·	·	·	·
CN1C(=O)C(C)(C)c2cc(S(=O)(=O)N3CCN(c4ccccc4)CC3)ccc21	-8	10	i	100*	-3	-12	i	i	-1.1	-4
Cc1cc(O)c(C(C)C)cc1N=Nc1ccccc1C(=O)O	-40	15	i	i	-1	0	38%*	i	-0.73	-8
CC1=CC(C)(C)N(S(=O)(=O)c2ccc(F)cc2)c2ccccc21	-21	-16	i	25*	1	41	i	i	-1	-18
N#Cc1ccsc1NC(=O)CSc1ncnc2ccccc12	-32	31	i	100*	7	-11	i	i	-1.2	-2
C=CCn1c(SCC(=O)NC(C)(C)C)nnc1-c1ccccc1O	-17	-3	i	100*	20	5	i	i	-0.79	-6
SMILES	KLF5 inhibitor	aSyn UTR inh	TMEM16A act	ANO1 block	697 NFkB inh	Jurkat NFkB inh	TMEM16A reconf	TMEM16A Ca cntr	Parental YFP cnt	ClC-1 rat inh
CCN(c1ccccc1)S(=O)(=O)c1cccc(C(=O)NCC(c2ccco2)N2CCCCC2)c1 (configuration not stated)	·	·	i	·	·	·	·	·	·	·
COc1ccccc1-c1cc2nc(C)c(CCC(=O)NCc3ccco3)c(C)n2n1	-15	21	i	i	33	9	·	·	·	·
Nc1ccc(S(=O)(=O)Nc2nccs2)cc1N=Nc1ccccc1[N+](=O)[O-]	·	·	i	·	·	·	·	·	·	·
O=C(NCC(=O)N1CCN(C(c2ccccc2)c2ccccc2)CC1)c1ccccc1F	-6	12	i	i	-19	-34	·	·	·	·
CC1CCCCC1NC(=O)CN1c2cccc3cccc(c23)S1(=O)=O (configuration not stated)	·	·	i	·	-1	-2	·	·	·	·
CC(O)CNc1ncnc2cc(-c3ccc(F)cc3)sc12 (configuration not stated)	-60	-62	i	i	-34	-33	·	·	·	·
COc1ccc(C)cc1NC(=O)CSc1nnc(COc2ccc(C)cc2)n1Cc1ccco1	-20	1	i	25*	-13	15	i	i	-1.1	-14
CCOC(=O)c1c(C)n(C)c2ccc(OCC(O)Cn3c(C)nc4ccccc43)cc12 (configuration not stated)	-11	-10	i	100*	-7	10	i	i	-1.1	-10
COc1ccc(NC(=O)c2ccc(Cc3ccc(C)cc3)o2)cc1	-3	-12	i	25*	-15	-13	i	i	-1.2	6
O=C(CN1CCC(c2nc3ccccc3s2)CC1)N1CCCCC1	-5	3	i	i	1	-10	·	·	·	·
CN(c1ccccc1)S(=O)(=O)c1ccc(C(=O)Nc2nnc(C3CC3)o2)cc1	25	54	i	i	-19	-1	·	·	·	·
Cc1nc2ccccc2n1CC(O)COc1ccccc1Cl (configuration not stated)	-18	-8	i	25*	-43	23	i	i	-0.99	-13
CC(C)c1ccc(NC(=O)CSc2n[nH]c(=O)n2Cc2ccco2)cc1	-15	13	i	25*	-50	0	20%*	i	-1	-18
Cc1ccc(OCc2nc(C#N)c(NCc3ccc4c(c3)OCO4)o2)cc1	-30	0	i	25*	-6	0	16%*	i	-1.1	-8
O=C(NCc1cccs1)c1cc(S(=O)(=O)N2CCOCC2)c(Cl)cc1Cl	-34	-5	i	i	12	-2	·	·	·	·
O=c1c2cc(Br)ccc2nc(-c2cccc(C(F)(F)F)c2)n1O	-4	51	i	100*	15	1	60%*	108%*	-1.1	-43
